# Pf growth 48h: Primary qHTS for delayed death inhibitors of the malarial parasite plastid, 48 hour incubation; P. falciparum luciferase growth in erythrocytes, 48 h; Potency, µM (series often up to 28.7 µM), actives largely listed as inhibitors; 5.9% of 310,000 active; AID 504832, 2011
#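 Luminescence readout; reporter = integrated firefly luciferase in P. falciparum. RBC culture at 2% hematocrit, 0.1% parasitemia final, 37 C/5% CO2; decreased signal taken as growth inhibition.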
# HCMV inh: qHTS Assay for inhibitors of the human cytomegalovirus (HCMV); HFF cells, HCMV-luciferase reporter, 72 h; stronger effect = lower value; activity change, negative = inhibition, % at 57.5 µM; 4.5% of 410,000 active; AID 1259415, 2018; in the data active = activity change below about -60%; inconclusive = no clear call, values can overlap the other calls; inactive = above about -39%
#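 Two compound doses tested in HFFs infected with HCMV-luciferase, MOI 1 PFU/cell, 72 h at 37C. Lysate luminescence read with OneGlo; data normalized against buffer-only and 10uM Salinomycin inhibitor controls.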
# Sm TGR inh: qHTS Assay for the Inhibitors of Schistosoma Mansoni Peroxiredoxins. Schistosoma mansoni thioredoxin glutathione reductase (TGR), Q962Y6. purified TGR, DTNB reduction, TNB absorbance 405 nm. Potency, µM (titrated, usually from 114 µM), hits mostly inhibitors. 3% of 360,000 active; also: nearly all actives have a fitted effect of over 60% in size
#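 First, TGR (20 nM dispensed) and NADPH were mixed with compound. Second, a 15 min room-temperature incubation followed. Third, further NADPH and then DTNB were added to start the reaction. Finally, TNB absorbance was monitored kinetically.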
# Pf growth 96h: Primary qHTS for delayed death inhibitors of the malarial parasite plastid, 96 hour incubation | 6.9% of 320,000 active | Potency, µM (doses to about 28.7 µM), actives largely listed as inhibitors | P. falciparum luciferase reporter growth, 96 h
#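 Plates of compound plus infected erythrocytes (2% hematocrit, 0.05% parasitemia final) incubate 96 hours, 37 C, 5% CO2. Detection reagent added; reduced luminescence from the parasites' luciferase reporter flags inhibition.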
# FBPA Giardia inh: qHTS Assay for Inhibitors of Fructose-1,6-bisphosphate Aldolase from Giardia Lamblia | purified Giardia FBPA | 0.71% of 290,000 active | Potency, µM (doses to about 59.6 µM), most hits filed as inhibitors | A8B2U2 | AID 2451, 2010; also: nearly all actives have a fitted effect of over 55% in size
# Target sequence (A8B2U2 whole entry, looked up): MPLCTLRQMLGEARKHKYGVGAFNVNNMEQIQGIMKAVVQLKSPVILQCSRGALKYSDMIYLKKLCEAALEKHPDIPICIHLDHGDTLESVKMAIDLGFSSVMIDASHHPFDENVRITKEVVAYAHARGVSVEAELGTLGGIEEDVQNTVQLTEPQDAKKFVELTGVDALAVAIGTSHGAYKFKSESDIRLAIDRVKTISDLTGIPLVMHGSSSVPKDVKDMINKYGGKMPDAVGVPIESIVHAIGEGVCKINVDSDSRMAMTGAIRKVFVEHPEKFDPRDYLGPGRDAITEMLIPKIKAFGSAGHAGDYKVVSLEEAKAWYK
#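 40 nM FBPA preincubated 10 min at RT with compound (up to 57.5 uM final), then substrate plus GAPDH/TPI/NAD/arsenate coupling and diaphorase/resazurin added. Fluorescence read after 20 min at RT, 525/598 nm.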
# Hits are given with their value; i = inactive; ? = inconclusive; nt = not tested or not shown; + = active, no number; [ ] = another dose, or the depositor's remark. Only some compounds are listed: those with a hit (about 14% of all), similar ones and a draw of the others. Unless noted, calls follow the shape of the dose curve; as a rule, active = well fitted curve in the direction sought with a large enough effect; inconclusive = small, poorly fitted or top-dose-only effect, or another doubt; inactive = no such curve, though single readings can be large; an effect the other way counts as inactive or inconclusive.
SMILES,Pf growth 48h,HCMV inh,Sm TGR inh,Pf growth 96h,FBPA Giardia inh
O=C(NCc1cccnc1)c1ccc(COc2ccccc2Cl)cc1,i,-73.4,i,i[5.75 µM],i
COc1ccc(OC)c(NC(=O)c2nc(S(=O)(=O)Cc3ccccc3)ncc2Cl)c1,i,-99.3,3.16µM,i,nt
COc1cc(CN2CCN(c3cccc(C)c3C)CC2)cc(Br)c1O,4.1µM,i,i,nt,i
O=C(CCCCCNC(=S)Nc1ccccc1)C[N+](=O)[O-],i,i,25µM,i,i
C=CCn1c(SCC(=O)NCC2CCCO2)nc2sc(CC)cc2c1=O (centres undefined),nt,i,nt,nt,nt
CCC(CC)C(=O)Nc1ccc(OCc2cc(=O)n3ccc(C)cc3n2)cc1,nt,i,i,nt,nt
CS(=O)(=O)NC(=O)CCC/C=C\C[C@H]1C(=O)C[C@@H](O)[C@@H]1/C=C/[C@@H](O)COc1ccccc1,nt,nt,nt,nt,i
O=C(NCc1ccccc1)C1=C[C@H](c2ccc(Br)cc2)C[C@H](OCc2ccc(CO)cc2)O1,?,i,i,1.65µM,i
COc1ccc(NS(=O)(=O)c2ccc(N3CCOCC3)c(NC(=O)c3ccccc3Cl)c2)cc1,10µM,i,i,i,i
CCN(CC(=O)Nc1c(F)cccc1F)C(=O)CCCSc1nc2ccccc2[nH]1,nt,i,nt,nt,nt
CCOC(=O)C1CCCN(c2cc(=O)n(C3CCCCC3)c(=O)[nH]2)C1 (centres undefined),i,i,i,i,i
CCC(=O)N(c1nnc(SCC(=O)c2ccc[nH]2)s1)C1CC1,nt,i,nt,nt,nt
C[C@H](NC(=O)[C@@H]1Cc2ccccc2CN1C(=O)OC(C)(C)C)C(=O)NC1CCCCC1,?,+,i,i,i
Cc1ccc(C2CC(=O)C=C(NCC(C)C)C2)cc1 (centres undefined),?,-81,i,i,i
CS(=O)(=O)c1ncc(Cl)c(C(=O)Nc2ccc(OC(F)F)cc2)n1,i,nt,7.94µM,?,i
COc1cccc(CNC(=O)CSc2nnc3c(n2)[nH]c2ccc(C)cc23)c1,i,i,i,i,i
COc1ccc2cc(CN(Cc3cccnc3)Cc3nnnn3Cc3ccccc3)c(=O)[nH]c2c1,?,i,i,i,i
Cc1sc2c(c1C)CN(CCN1CCOCC1)CN2C(=O)c1ccccc1,i,i,79µM,i,i
COc1ccc(CNS(=O)(=O)c2cc(CN3C(=O)c4cccnc4C3=O)ccc2OC)cc1,i,i,i,15µM,nt
CC(=O)NNC(=O)c1[nH]c2ccc(Br)cc2c1-c1ccccc1,i,i,i,i,i
O=C(C1=C(O)C(=O)N(CCN2CCOCC2)C1c1ccccn1)c1cccs1 (centres undefined),i,i,20µM,nt,?
COc1ccc(NC(=O)NNC(=O)c2ccc3ccccc3c2O)c(OC)c1,i,i,i,i,i
COc1ccc(CC(=O)Nc2nnc3n2CCS3)cc1,nt,i,i,nt,nt
O=C(c1ccco1)N1CCC2(CCN(Cc3nccs3)CC2)CC1,nt,nt,nt,nt,i
COc1ccccc1NC(=O)CSc1sc2c(O)cc(=O)[nH]c2c1C#N,i,i,14µM,i,i
SMILES,Pf growth 48h,HCMV inh,Sm TGR inh,Pf growth 96h,FBPA Giardia inh
COCCOC(=O)C1=C(C)N(Cc2ccccc2)C(=O)NC1c1cccc(OC)c1OC (centres undefined),?,i,i,1µM,i
COc1ccc(NC(=O)CC2CCCC2)cc1S(=O)(=O)N1CCCCC1,i,i,i,?,i
CCOC(=O)C1=C(C)N=c2s/c(=C/c3cccc([N+](=O)[O-])c3O)c(=O)n2C1c1ccc(OC)cc1OC (centres undefined),?,i,56.2µM,4.65µM,i
Cc1ccc(CCNC(=O)c2ccc3c(c2)N(Cc2cccc(C)c2)C(=O)c2ccccc2S3(=O)=O)cc1,nt,i,i,nt,nt
Cc1ccc2cc(CN(Cc3cccs3)Cc3nnnn3C(C)(C)C)c3nnnn3c2c1,i,nt,i,i[5.75 µM],i
O=C(Nc1nnc(-c2ccc(Cl)cc2)o1)c1cccc(N2C(=O)CCC2=O)c1,i,i,i,i,i
CCC(=O)OC1(C)C(=O)C=C2C=C(c3ccsc3)OC=C2C1=O (centres undefined),i,nt,32µM,i,?
CC1Cc2cc3c(cc2C(c2ccc(N)cc2)=NN1)OCO3 (centres undefined),nt,nt,nt,nt,i
COc1ccccc1N(C)S(=O)(=O)c1ccc(C(=O)N2CCCc3ccccc32)cc1,13µM,i,i,?,i
C/C(CC(=O)Nc1ccccn1)=N\NC(=O)c1ccccc1,i,nt,i,i,i
Cc1cc(C(=O)N/N=C/c2ccc([N+](=O)[O-])s2)c2ccccc2n1,4.7µM,-70,i,i,nt
CC[N+](C)(CC)CC(=O)Nc1c(C)cccc1C,nt,nt,nt,nt,i
Cc1ccc(CN2C(=O)c3ccccc3Sc3ccc(C(=O)N4CCC5(CC4)OCCO5)cc32)cc1,nt,?,i,nt,nt
Cc1noc(C)c1C(=O)Nc1ccccc1N1CCOCC1,i,i,i,i,nt
COc1cccc(NC(=O)c2cccc(Cl)c2)c1,i,i,i,i,nt
COCC(C)n1c(SCC(=O)N2CCc3ccccc3C2)nc2ccccc2c1=O (centres undefined),?,i,i,7.4µM,i
Cc1nc(NC(=O)COC(=O)C(NC(=O)c2ccco2)C(C)C)c(Cl)cc1Cl (centres undefined),i,i,31.6µM,nt,i
Cc1ccc(S(=O)(=O)NCc2ccncc2)cc1,nt,?,i,i,i
Cc1ccc(C(=O)Nc2nnc(S(=O)(=O)N3CCCCCC3)s2)cc1,i,i,i,i,i
COc1ccc(NC(=O)c2nc(S(=O)(=O)Cc3cccc(C)c3)ncc2Cl)c(OC)c1,i,-79.5,i,i,nt
O=C(COc1ccc(S(=O)(=O)NC2CCCCC2)cc1)N1CCN(c2cccc(Cl)c2)CC1,?,-91,i,nt,i
CCN(CC)C(=O)C1CCCN(Cc2ccc3ccccc3c2)C1 (centres undefined),i,i,i,13µM,i
Cc1ccc(-c2nc(CS(=O)CC(=O)NCc3ccc(F)cc3)c(C)o2)cc1 (centres undefined),i,i,i,?,nt
O=C(O)c1cccnc1SC1CC(=O)N(c2ccc(OC(F)F)cc2)C1=O (centres undefined),i,i,44.7µM,i,i
O=C(CN(c1ccc(F)cc1)S(=O)(=O)c1ccccc1)NCCSC1CCCCC1,6.57µM,i,i,?,i
COC(=O)Nc1ccc2c(c1)N(C(=O)CCN(C)C)c1ccccc1CC2,i,i,i,7.4µM,i
Cc1c(C)n2c(SCC(=O)N3CC(C)OC(C)C3)nnc2[nH]c1=O (centres undefined),?,i,i,5.22µM,nt
Cc1nn(-c2cccc(C(F)(F)F)c2)c(Cl)c1/C=N/Nc1cccc(C(=O)O)c1,i,i,i,i,i

# Screening results (PubChem)
